Screening data from PubChem BioAssay.
USP30 block: human USP30 deubiquitinase inhibition; Q70CQ3; purified USP30, Ub-rhodamine cleavage fluorescence; inhibition, % at 25 µM; 47,000 tested, 5.3% active
Target sequence (Q70CQ3 whole entry, looked up): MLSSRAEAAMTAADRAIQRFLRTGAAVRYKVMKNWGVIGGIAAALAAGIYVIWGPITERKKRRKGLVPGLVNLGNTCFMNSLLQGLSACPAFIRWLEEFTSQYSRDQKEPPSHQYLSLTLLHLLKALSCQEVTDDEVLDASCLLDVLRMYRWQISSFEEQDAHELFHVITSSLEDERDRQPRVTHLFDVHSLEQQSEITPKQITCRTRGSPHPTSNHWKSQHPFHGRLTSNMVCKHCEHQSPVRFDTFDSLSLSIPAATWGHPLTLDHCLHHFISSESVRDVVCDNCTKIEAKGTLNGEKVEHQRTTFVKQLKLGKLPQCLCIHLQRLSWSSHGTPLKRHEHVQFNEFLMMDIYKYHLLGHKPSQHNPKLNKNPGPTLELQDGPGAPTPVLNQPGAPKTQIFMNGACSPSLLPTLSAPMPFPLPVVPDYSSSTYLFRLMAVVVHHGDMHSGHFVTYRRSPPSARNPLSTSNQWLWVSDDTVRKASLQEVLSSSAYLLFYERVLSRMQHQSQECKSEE
USP28 inh: human USP28 deubiquitinase inhibition | Q96RU2 | purified USP28, Ub-rhodamine cleavage fluorescence, 30 min | inhibition, % at 25 µM | 47,000 tested, 3% active | AID 1645857
USP17 inh: human USP17-like deubiquitinase inhibition; purified USP17, Ub-rhodamine cleavage fluorescence, 3 h; inhibition, % at 50 µM; 47,000 tested, 6.5% active; AID 1645855
USP8 inh: human USP8 deubiquitinase inhibition | P40818 | purified USP8, Ub-rhodamine cleavage fluorescence, 30 min | inhibition, % at 20 µM | 47,000 tested, 4.2% active | AID 1645853
* = called active by the depositor. Only some compounds are listed: those with a hit (about 14% of all), similar ones and a draw of the others. No stated cut-off is given here; in the data, active means inhibition above about 30%; inactive means the rest.

Results for COc1cnc(CSc2ccccc2)cc1OCC(=O)Nc1ccc(F)cc1F ?
USP30 block: 36*; USP28 inh: 11; USP17 inh: 34*; USP8 inh: -3

How did O=C(C1CCCC1)N1CCC(c2nc3c(nnn3Cc3c(Cl)cccc3Cl)c(=O)[nH]2)CC1 do in these assays?
USP30 block: 44*; USP28 inh: 27; USP17 inh: 12; USP8 inh: 4

How did CC(C)NC(=O)N1CNC(=O)C12CCN(C(=O)Cc1cnc[nH]1)CC2 do in these assays?
USP30 block: -98; USP28 inh: -15; USP17 inh: 6; USP8 inh: -9

What do the screens show for `O=C(Nc1cccc(C(F)(F)F)c1)Nc1cc2cccnc2nc1C(F)(F)F`?
USP30 block: -37; USP28 inh: -12; USP17 inh: 7; USP8 inh: -4

What do the screens show for `COc1ccc(C(C)=O)cc1COC(=O)c1oc2ccc(Br)cc2c1C`?
USP30 block: -58; USP28 inh: 0; USP17 inh: 21; USP8 inh: 5

What do the screens show for `CC1(C)c2[nH]c3ccccc3c2C[C@@H]2C(=O)N(C3CCCCC3)CC(=O)N21`?
USP30 block: 13; USP28 inh: 12; USP17 inh: 12; USP8 inh: 31*

What do the screens show for `CC(C)(C)C(=O)NC(c1ccccc1)c1nnc(N2CCOCC2)o1` (stereo not given)?
USP30 block: 3; USP28 inh: 74*; USP17 inh: 4; USP8 inh: 7

How did CN(Cc1ccc2c(c1)OCO2)C(C(=O)Nc1ccc(F)cc1)c1ccccc1 (stereo not given) do in these assays?
USP30 block: 39*; USP28 inh: 12; USP17 inh: 13; USP8 inh: 17

How did COc1ccc(CC(=O)Nc2nc(-c3ccco3)c(-c3ccco3)s2)cc1 do in these assays?
USP30 block: -64; USP28 inh: 32*; USP17 inh: 65*; USP8 inh: 73*

Results for Cc1nc2c(nnn2C[C@H]2CCCN2C(=O)c2ccco2)c(=O)[nH]1 ?
USP30 block: -9; USP28 inh: -11; USP17 inh: -1; USP8 inh: -12

What do the screens show for `Cn1nc(-c2nc(-c3ccccc3)no2)c2c1CCN(C(=O)C1CCCC1)C2`?
USP30 block: -15; USP28 inh: -6; USP17 inh: 64*; USP8 inh: 6

Results for O=C(Nc1ccccc1F)c1cc(-c2cccnc2)n[nH]1 ?
USP17 inh: 70*; USP8 inh: 2

How did Cc1nc2nc(C)c(CCC(=O)Nc3ccc(F)cc3F)c(C)n2n1 do in these assays?
USP30 block: 3; USP28 inh: -1; USP17 inh: -1; USP8 inh: -2

What do the screens show for `O=C(CNc1ccc(F)cc1F)Nc1ccc2c(c1)OC(F)(F)O2`?
USP30 block: -7; USP28 inh: 49*; USP17 inh: 0; USP8 inh: 3

How did COc1ccccc1NS(=O)(=O)c1cc([N+](=O)[O-])ccc1NCC1COc2ccccc2O1 (stereo not given) do in these assays?
USP30 block: 22; USP28 inh: 12; USP17 inh: 6; USP8 inh: 3

Results for COc1ccc2nc(SCC(=O)Nc3ccc(NC(C)=O)cc3)c(C)cc2c1 ?
USP30 block: 30; USP28 inh: 8; USP17 inh: 59*; USP8 inh: 69*

What do the screens show for `Cc1cnc(C2CN(C(=O)CCc3c[nH]c4ccccc34)CCO2)[nH]1` (stereo not given)?
USP30 block: -2; USP28 inh: -14; USP17 inh: -6; USP8 inh: 1

Results for Cc1ccc(-c2nc(C(N)=O)c3[nH]c(=O)n(-c4ccc(C)c(C)c4)c3n2)o1 ?
USP30 block: 1; USP28 inh: 4; USP17 inh: -11; USP8 inh: -88

How did Cc1cc2nc(/C=C/c3ccccc3)n(Cc3cccc(F)c3)c2cc1C do in these assays?
USP30 block: 0; USP28 inh: 51*; USP17 inh: -6; USP8 inh: -18

Results for CCc1cc2c3c([nH]c2cc1S(=O)(=O)NCc1ccccc1)CCCC3=O ?
USP30 block: -31; USP28 inh: 11; USP17 inh: -17; USP8 inh: -23

Results for O=C(Nc1ccc2snnc2c1)Nc1ccc(F)cc1F ?
USP30 block: -39; USP28 inh: -10; USP17 inh: -14; USP8 inh: 74*

What do the screens show for `Cc1cccc(NC(=O)CCc2nc3sc4c(c3c(=O)[nH]2)CCCCC4)c1`?
USP30 block: -175; USP28 inh: -30; USP17 inh: -58; USP8 inh: 6

What do the screens show for `O=C(Nc1cccc(Cl)c1)N1CCN(c2cc(C(F)(F)F)ccn2)CC1`?
USP30 block: 26; USP28 inh: -1; USP17 inh: 59*; USP8 inh: 3

What do the screens show for `Cc1ccc(C)c(-c2cc3c(=O)n(Cc4noc(CN5CCCCC5)n4)ccn3n2)c1`?
USP30 block: -52; USP28 inh: 71*; USP17 inh: -9; USP8 inh: -10

How did Cc1ccc(CN(CCCn2ccnc2)Cc2cnn(C)c2)s1 do in these assays?
USP30 block: 1; USP28 inh: -1; USP17 inh: 1; USP8 inh: 30

Results for COc1ccc(-c2noc([C@@H]3C[C@H](NC(=O)Nc4ccc(C)cc4)CN3C)n2)cc1 ?
USP30 block: 42*; USP28 inh: 9; USP17 inh: 4; USP8 inh: 25

How did O=C(c1nc(-c2ccc(N3CCCCCC3)cc2)no1)N1CCOCC1 do in these assays?
USP30 block: 13; USP28 inh: 6; USP17 inh: -1; USP8 inh: 5

Results for CC1CCN(C(=O)Nc2ccc3ccccc3c2)Cc2nc3ccccc3n21 (stereo not given) ?
USP30 block: 33*; USP28 inh: 7; USP17 inh: 28; USP8 inh: -126

What do the screens show for `Cc1oc(C2CC2)cc1C(=O)N1CCC2(CC1)CC1(CO2)Nc2ccccc2-n2cccc21` (stereo not given)?
USP30 block: -5; USP28 inh: 17; USP17 inh: 71*; USP8 inh: 92*

How did O=C(O)C(Cc1ccccc1)NS(=O)(=O)c1ccc2c(c1)OCCO2 (stereo not given) do in these assays?
USP30 block: 1; USP28 inh: 6; USP17 inh: -8; USP8 inh: -16

How did COc1ccc(Cc2nnc(Nc3ccc(Cl)cc3)[nH]c2=O)cc1 do in these assays?
USP30 block: -28; USP28 inh: -8; USP17 inh: 5; USP8 inh: 5

What do the screens show for `COc1ccccc1/C=C/C(=O)Nc1nc2n(n1)C(c1ccc(Cl)cc1)CC(=O)N2` (stereo not given)?
USP30 block: 39*; USP28 inh: 23; USP17 inh: 44*; USP8 inh: -16

Results for CC(Oc1ccc(F)cc1)C(=O)Nc1ccccc1Br (stereo not given) ?
USP30 block: 7; USP28 inh: 3; USP17 inh: 10; USP8 inh: 6

Results for Cc1nc(-c2ccc(C)c(S(=O)(=O)N(C)Cc3ccccc3)c2)cs1 ?
USP30 block: -3; USP28 inh: 12; USP17 inh: 0; USP8 inh: 0

What do the screens show for `Cc1ccccc1NC(=O)c1c(C)sc2c(=O)n(C(C)C)cnc12`?
USP30 block: -20; USP28 inh: -8; USP17 inh: 32*; USP8 inh: -3
